Assay results published in PubChem BioAssay (NCATS).
Values joined by “and” are separate entries in the source; they are usually repeats but may differ in a detail not shown here. Equal values may be shown once. Results filed as inconclusive are left out. Entries that show only a call come without a potency. Some compounds were tested as several samples or in several runs, with calls that do not always agree. Active and inactive are the calls of the source. The call rests on the fitted dose curve; in most records, active means well fitted curve in the direction sought with a large enough effect; inconclusive means small, poorly fitted or top-dose-only effect, or another doubt; inactive means no such curve, though single readings can be large; an effect the other way counts as inactive or inconclusive.

Assays:
HeLa = assay: Primary qHTS to identify gynecologic anti-cancer compounds using libraries of approved drugs and bioactive compounds (AID 1345084); details: Gynecologic cancer cell panel viability, ATPlite luminescence, 48 h; series mostly up to 57.5 µM; further: nearly all actives have a fitted effect of over 55% in size; further: potency means the concentration at half of the fitted maximal effect
How it was run: (§1)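 Luminescence from the ATPlite ATP-monitoring reagent indicates viable cell number; lower signal means cytotoxicity. Cells received compound 16 h after seeding and were exposed for 48 h across five concentrations.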

Hek293T = assay: as above; details: Gynecologic cancer cell panel viability, ATPlite luminescence, 48 h, control line for the selectivity index; series mostly up to 57.5 µM
How it was run: as §1

JEG-3 = assay: as above; details: Gynecologic cancer cell panel viability, ATPlite luminescence, 48 h; series mostly up to 57.5 µM
How it was run: as §1

OV90 = assay: as above; details: Gynecologic cancer cell panel viability, ATPlite luminescence, 48 h; series mostly up to 57.5 µM
How it was run: as §1

PA-1 = assay: as above; details: Gynecologic cancer cell panel viability, ATPlite luminescence, 48 h; series mostly up to 57.5 µM
How it was run: as §1

SKOV3 = assay: as above; details: Gynecologic cancer cell panel viability, ATPlite luminescence, 48 h; series mostly up to 57.5 µM
How it was run: as §1

Tov-21-G = assay: as above; details: Gynecologic cancer cell panel viability, ATPlite luminescence, 48 h; series mostly up to 57.5 µM
How it was run: as §1

Tov112D = assay: as above; details: Gynecologic cancer cell panel viability, ATPlite luminescence, 48 h; series mostly up to 57.5 µM
How it was run: as §1

[1] = Drug repurposing screens with cells derived from glioblastoma tumor samples (AID 1345199); details: GBM patient neurospheres viability, ATP luminescence, 48 h; Potency: tumour line A unless noted; series mostly up to 45.9 µM; further: nearly all actives have a fitted effect of over 40% in size
How it was run: (§2)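 Primary testing used CD133+ neurospheres from four GBM patients, seven concentrations, 48 h exposure and ATP-based viability; confirmation added three slower-growing patient lines.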

astro = assay: as above; details: viability, ATP luminescence, 48 h; series mostly up to 45.9 µM
How it was run: as §2

SMILES | Potency (HeLa) | Potency (Hek293T) | Potency (JEG-3) | Potency (OV90) | Potency (PA-1) | Potency (SKOV3) | Potency (Tov-21-G) | Potency (Tov112D) | Potency [1] | Potency (astro)
Cc1ccccc1-n1c(Cn2ncc3c(N)ncnc32)nc2cccc(C)c2c1=O | inactive | inactive | inactive | inactive | inactive | inactive | inactive | inactive | – | –
O=S(=O)(O)C(F)(F)C(F)(F)C(F)(F)C(F)(F)F | inactive | inactive | inactive | inactive | inactive | inactive | inactive | inactive | inactive | inactive
C=CC(=O)NCNC(=O)C=C | inactive | inactive | inactive | inactive | inactive | inactive | inactive | inactive | inactive | inactive
C1CCC(NC2CCCCC2)CC1 | inactive | inactive | inactive | inactive | inactive | inactive | inactive | inactive | inactive | inactive
O=C1C=CC[C@@H]2[C@H]3CCCN4CCC[C@@H](CN12)[C@@H]34 | inactive | inactive | inactive | inactive | inactive | inactive | inactive | inactive | – | –
CC(=O)N(C)c1cccc(-c2ccnc3c(C(=O)c4cccs4)cnn23)c1 | inactive | inactive | inactive | inactive | inactive | inactive | inactive | inactive | – | –
Cc1c(C(=O)Nc2cccc(C(F)(F)F)c2)cc(-c2ccccc2)n1CCCN1CCOCC1 | inactive | inactive | inactive | inactive | inactive | inactive | inactive | inactive | – | –
COC1=C[C@@H]2[C@@H]3Cc4ccc(OC)c(O)c4[C@]2(CCN3C)CC1=O | inactive | inactive | inactive | inactive | inactive | inactive | inactive | inactive | – | –
COC(=O)c1cncn1C(C)c1ccccc1 (configuration not stated) | inactive | inactive | inactive | inactive | inactive | inactive | inactive | inactive | inactive | inactive
CCNC(=O)CC1N=C(c2ccc(Cl)cc2)c2cc(OC)ccc2-n2c(C)nnc21 (configuration not stated) | inactive | inactive | inactive | inactive | inactive | inactive and 15.8 µM (active) | inactive | inactive | – | –
Cc1ccccc1-n1c(Cn2cnc3c(N)ncnc32)nc2cccc(C)c2c1=O | inactive | inactive | inactive | inactive | inactive | inactive | inactive | inactive | – | –
Nc1ccc([N+](=O)[O-])cc1 | inactive | inactive | inactive | inactive | inactive | – | inactive | inactive | – | inactive
O=[N+]([O-])c1ccc([As](=O)(O)O)cc1 | inactive | inactive | inactive | inactive | – | inactive | inactive | inactive | inactive | inactive
Nc1ccc(Cl)cc1 | inactive | inactive | inactive | – | inactive | inactive | inactive | inactive | inactive | inactive
O=S(=O)(c1ccc(Cl)cc1)c1ccc(Cl)cc1 | inactive | inactive | inactive | – | inactive | – | inactive | inactive | inactive | inactive
CCOP(=O)(NC(C)C)Oc1ccc(SC)c(C)c1 (configuration not stated) | inactive | inactive | inactive | – | inactive | – | inactive | inactive | inactive | inactive
CCCCCCCCCC(CC)c1ccc(S(=O)(=O)O)cc1 (configuration not stated) | inactive | inactive | inactive | – | inactive | – | inactive | inactive | inactive | inactive
Nc1ccc(Cl)cc1N | inactive | inactive | inactive | – | inactive | – | – | inactive | – | –
Cc1cc(O)ccc1Cl | inactive | inactive | inactive | – | inactive | inactive | inactive | inactive | inactive | inactive
CC(C)N(CCNC(=O)CN1CCCC1=O)C(C)C | inactive | inactive | inactive | inactive | inactive | – | inactive | inactive | – | –
C=CCC1=C(C)C(OC(=O)C2C(C=C(C)C)C2(C)C)CC1=O (configuration not stated) | inactive | inactive | inactive | inactive | – | – | inactive | inactive | – | –
Nc1c(Cl)c(Cl)c(Cl)c(Cl)c1Cl | inactive | inactive | inactive | inactive | inactive | – | inactive | inactive | inactive | inactive
O=C(Nc1ccccc1-c1ccc(Cl)cc1)c1cccnc1Cl | inactive | inactive | inactive | – | inactive | inactive | inactive | inactive | – | inactive
CC(=O)Nc1ccc(OC[C@](C)(O)C(=O)Nc2ccc([N+](=O)[O-])c(C(F)(F)F)c2)cc1 | inactive | inactive | inactive | inactive | inactive | inactive | – | inactive | – | –
